Key:
Experiment in all cases: growth AUC relative to DMSO control (median of replicates) (fraction); higher = more growth (less inhibition), active = hit call of the paper
Settings in all cases: 20 µM; 24 h;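 active = AUC reduced over 20% with Padj below 0.05 in at least 2 of 3 replicates; inactive = otherwise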
Akkermansia muciniphila = tested on: Akkermansia muciniphila
In short: (§1)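 Gut bacteria were grown singly in mGAM at 37 °C without oxygen, from OD600 0.05, alongside 20 µM compound in 1% DMSO, and OD600 was read each hour for 24 h. Area under the growth curve was normalised to the median of solvent-only wells per plate, or to row and column medians on the industrial chemical plate. The minimum OD was set to 0 beforehand, and the reported value is the median of three biological replicates grown on separate days.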

Bacteroides caccae = tested on: Bacteroides caccae
In short: as §1

Bacteroides clarus = tested on: Bacteroides clarus
In short: as §1

Bacteroides dorei = tested on: Bacteroides dorei
In short: as §1

Bacteroides stercoris = tested on: Bacteroides stercoris
In short: as §1

[1] = tested on: Bacteroides thetaiotaomicron
In short: as §1

Bacteroides uniformis = tested on: Bacteroides uniformis
In short: as §1

[2] = tested on: Bifidobacterium longum subsp. longum
In short: as §1

Clostridium difficile = tested on: Clostridium difficile
In short: as §1

Collinsella aerofaciens = tested on: Collinsella aerofaciens
In short: as §1

Coprococcus comes = tested on: Coprococcus comes
In short: as §1

Escherichia coli ED1a = tested on: Escherichia coli ED1a
In short: as §1

Escherichia coli IAI1 = tested on: Escherichia coli IAI1
In short: as §1

Eubacterium rectale = tested on: Eubacterium rectale
In short: as §1

[3] = tested on: Fusobacterium nucleatum subsp. animalis
In short: as §1

Lactobacillus gasseri = tested on: Lactobacillus gasseri
In short: as §1

Lactobacillus paracasei = tested on: Lactobacillus paracasei
In short: as §1

Odoribacter splanchnicus = tested on: Odoribacter splanchnicus
In short: as §1

[4] = tested on: Parabacteroides distasonis
In short: as §1

Parabacteroides merdae = tested on: Parabacteroides merdae
In short: as §1

Measured: growth AUC

COC(=O)c1ccc(I)cc1S(=O)(=O)[N-]C(=O)Nc1nc(C)nc(OC)n1.[Na+]
inactive: Akkermansia muciniphila 1.25 | Bacteroides caccae 0.901 | Bacteroides clarus 0.992 | Bacteroides dorei 0.933 | Bacteroides stercoris 1.01 | [1] 1.06 | Bacteroides uniformis 0.941 | [2] 1.01 | Clostridium difficile 0.991 | Collinsella aerofaciens 0.977 | Coprococcus comes 0.947 | Escherichia coli ED1a 1.02 | Escherichia coli IAI1 0.948 | Eubacterium rectale 1.07 | [3] 1.14 | Lactobacillus gasseri 0.919 | Lactobacillus paracasei 0.969 | Odoribacter splanchnicus 1.07 | [4] 0.95 | Parabacteroides merdae 1.01

Cc1cc(C)c(C2=C(O)C3(CCCC3)OC2=O)c(C)c1
active: Odoribacter splanchnicus 0.563 | [4] 0.622
inactive: Akkermansia muciniphila 1.01 | Bacteroides caccae 1.01 | Bacteroides clarus 1.02 | Bacteroides dorei 1.01 | Bacteroides stercoris 1.08 | [1] 0.986 | Bacteroides uniformis 0.989 | [2] 1.04 | Clostridium difficile 1.04 | Collinsella aerofaciens 1.04 | Coprococcus comes 0.981 | Escherichia coli ED1a 0.997 | Escherichia coli IAI1 1.01 | Eubacterium rectale 0.996 | [3] 0.947 | Lactobacillus gasseri 1.09 | Lactobacillus paracasei 1.02 | Parabacteroides merdae 1

c1ccc(Nc2ccccc2)cc1
inactive: Akkermansia muciniphila 0.883 | Bacteroides caccae 1.01 | Bacteroides clarus 0.94 | Bacteroides dorei 1.03 | Bacteroides stercoris 0.951 | [1] 1 | Bacteroides uniformis 0.981 | [2] 0.953 | Clostridium difficile 0.999 | Collinsella aerofaciens 1.01 | Coprococcus comes 0.97 | Escherichia coli ED1a 0.986 | Escherichia coli IAI1 1.01 | Eubacterium rectale 0.9 | [3] 0.988 | Lactobacillus gasseri 1.1 | Lactobacillus paracasei 0.878 | Odoribacter splanchnicus 1.03 | [4] 1.02 | Parabacteroides merdae 0.983

CCc1nc2ncnn2c(N)c1CCCC(=O)O.Cl
inactive: Akkermansia muciniphila 1.12 | Bacteroides caccae 0.907 | Bacteroides clarus 1.03 | Bacteroides dorei 1 | Bacteroides stercoris 1.14 | [1] 0.985 | Bacteroides uniformis 1.02 | [2] 1.01 | Clostridium difficile 1.04 | Collinsella aerofaciens 1 | Coprococcus comes 1.02 | Escherichia coli ED1a 1.02 | Escherichia coli IAI1 1.05 | Eubacterium rectale 1.07 | [3] 1.13 | Lactobacillus gasseri 0.975 | Lactobacillus paracasei 1.1 | Odoribacter splanchnicus 0.952 | [4] 0.991 | Parabacteroides merdae 0.997

CCOC(=O)C1=NN(c2ccc(Cl)cc2Cl)C(C)(C(=O)OCC)C1 (stereo not given)
inactive: Akkermansia muciniphila 0.965 | Bacteroides caccae 0.979 | Bacteroides clarus 0.932 | Bacteroides dorei 1.02 | Bacteroides stercoris 0.933 | [1] 0.92 | Bacteroides uniformis 0.95 | [2] 0.931 | Clostridium difficile 1.03 | Collinsella aerofaciens 1.01 | Coprococcus comes 0.97 | Escherichia coli ED1a 0.993 | Escherichia coli IAI1 0.989 | Eubacterium rectale 0.903 | [3] 0.985 | Lactobacillus gasseri 1.06 | Lactobacillus paracasei 0.883 | Odoribacter splanchnicus 1.04 | [4] 0.918 | Parabacteroides merdae 0.928

CSc1nc(NC2CC2)nc(NC(C)(C)C)n1
inactive: Akkermansia muciniphila 0.845 | Bacteroides caccae 1.03 | Bacteroides clarus 0.988 | Bacteroides dorei 1.03 | Bacteroides stercoris 0.871 | [1] 0.895 | Bacteroides uniformis 1 | [2] 1.04 | Clostridium difficile 1.04 | Collinsella aerofaciens 1.06 | Coprococcus comes 0.981 | Escherichia coli ED1a 1.03 | Escherichia coli IAI1 1.03 | Eubacterium rectale 0.974 | [3] 1.06 | Lactobacillus gasseri 1.05 | Lactobacillus paracasei 0.987 | Odoribacter splanchnicus 1.11 | [4] 1.02 | Parabacteroides merdae 0.991

O=c1oc(-c2ccccc2)nc2ccccc12
inactive: Akkermansia muciniphila 0.96 | Bacteroides caccae 1.01 | Bacteroides clarus 0.984 | Bacteroides dorei 0.979 | Bacteroides stercoris 0.955 | [1] 0.966 | Bacteroides uniformis 0.971 | [2] 0.947 | Clostridium difficile 0.994 | Collinsella aerofaciens 0.976 | Coprococcus comes 0.996 | Escherichia coli ED1a 0.967 | Escherichia coli IAI1 0.946 | Eubacterium rectale 0.948 | [3] 0.935 | Lactobacillus gasseri 0.971 | Lactobacillus paracasei 0.915 | Odoribacter splanchnicus 0.893 | [4] 1.05 | Parabacteroides merdae 0.988

CC(C)c1ccccc1
inactive: Akkermansia muciniphila 0.937 | Bacteroides caccae 1.02 | Bacteroides clarus 1.01 | Bacteroides dorei 1.02 | Bacteroides stercoris 1.02 | [1] 0.999 | Bacteroides uniformis 0.999 | [2] 0.947 | Clostridium difficile 1.02 | Collinsella aerofaciens 1.02 | Coprococcus comes 0.983 | Escherichia coli ED1a 0.987 | Escherichia coli IAI1 0.999 | Eubacterium rectale 0.968 | [3] 0.92 | Lactobacillus gasseri 1.17 | Lactobacillus paracasei 0.996 | Odoribacter splanchnicus 0.999 | [4] 1.04 | Parabacteroides merdae 1.02

Cc1[nH]oc(=O)c1N=Nc1ccccc1Cl
inactive: Akkermansia muciniphila 0.935 | Bacteroides caccae 0.996 | Bacteroides clarus 0.95 | Bacteroides dorei 0.951 | Bacteroides stercoris 0.828 | [1] 1.01 | Bacteroides uniformis 1.02 | [2] 1.04 | Clostridium difficile 0.964 | Collinsella aerofaciens 0.961 | Coprococcus comes 1.01 | Escherichia coli ED1a 0.989 | Escherichia coli IAI1 0.962 | Eubacterium rectale 1.03 | [3] 0.839 | Lactobacillus gasseri 0.931 | Lactobacillus paracasei 0.955 | Odoribacter splanchnicus 1.06 | [4] 0.987 | Parabacteroides merdae 0.949

CCNC(=O)[C@@H](C)OC(=O)Nc1ccccc1
inactive: Akkermansia muciniphila 0.912 | Bacteroides caccae 0.991 | Bacteroides clarus 1.02 | Bacteroides dorei 0.992 | Bacteroides stercoris 1.06 | [1] 1.01 | Bacteroides uniformis 0.969 | [2] 0.976 | Clostridium difficile 1.03 | Collinsella aerofaciens 1.1 | Coprococcus comes 1.04 | Escherichia coli ED1a 1.01 | Escherichia coli IAI1 1.01 | Eubacterium rectale 1.01 | [3] 1.05 | Lactobacillus gasseri 1.18 | Lactobacillus paracasei 0.941 | Odoribacter splanchnicus 0.955 | [4] 1.08 | Parabacteroides merdae 1.04

CCN(CC)c1nc(C)cc(=O)[nH]1
inactive: Akkermansia muciniphila 1.08 | Bacteroides caccae 0.974 | Bacteroides clarus 1.03 | Bacteroides dorei 1.02 | Bacteroides stercoris 1.11 | [1] 0.996 | Bacteroides uniformis 0.961 | [2] 1.02 | Clostridium difficile 1.01 | Collinsella aerofaciens 1.01 | Coprococcus comes 1.04 | Escherichia coli ED1a 0.995 | Escherichia coli IAI1 0.998 | Eubacterium rectale 0.907 | [3] 1.06 | Lactobacillus gasseri 0.998 | Lactobacillus paracasei 0.989 | Odoribacter splanchnicus 1.03 | [4] 1 | Parabacteroides merdae 1

CCSC(=O)COc1ccc(Cl)cc1C
active: [1] 0.751
inactive: Akkermansia muciniphila 0.952 | Bacteroides caccae 0.977 | Bacteroides clarus 0.982 | Bacteroides dorei 0.905 | Bacteroides stercoris 0.997 | Bacteroides uniformis 1.03 | [2] 1.04 | Clostridium difficile 1.04 | Collinsella aerofaciens 0.966 | Coprococcus comes 0.981 | Escherichia coli ED1a 0.973 | Escherichia coli IAI1 0.986 | Eubacterium rectale 1.03 | [3] 1 | Lactobacillus gasseri 0.874 | Lactobacillus paracasei 1.08 | Odoribacter splanchnicus 0.901 | [4] 1.05 | Parabacteroides merdae 0.992

C#CCOc1cc(-n2nc(C(C)(C)C)oc2=O)c(Cl)cc1Cl
inactive: Akkermansia muciniphila 1.14 | Bacteroides caccae 0.977 | Bacteroides clarus 0.986 | Bacteroides dorei 0.951 | Bacteroides stercoris 0.879 | [1] 0.932 | [2] 1.05 | Clostridium difficile 0.862 | Collinsella aerofaciens 0.917 | Coprococcus comes 0.991 | Escherichia coli ED1a 0.971 | Escherichia coli IAI1 0.996 | Eubacterium rectale 1.09 | [3] 0.926 | Lactobacillus gasseri 0.831 | Lactobacillus paracasei 0.958 | Odoribacter splanchnicus 0.904 | Parabacteroides merdae 0.951
active: Bacteroides uniformis 0.799 | [4] 0.392

CCOC(=O)C(C)N(C(=O)c1ccccc1)c1ccc(Cl)c(Cl)c1 (stereo not given)
active: [4] 0.733
inactive: Akkermansia muciniphila 1.07 | Bacteroides caccae 0.975 | Bacteroides clarus 0.948 | Bacteroides dorei 0.963 | Bacteroides stercoris 1.13 | [1] 0.922 | Bacteroides uniformis 0.89 | [2] 0.945 | Clostridium difficile 1.01 | Collinsella aerofaciens 1.02 | Coprococcus comes 0.971 | Escherichia coli ED1a 1.03 | Escherichia coli IAI1 0.991 | Eubacterium rectale 1.04 | [3] 1.02 | Lactobacillus gasseri 0.935 | Lactobacillus paracasei 1.03 | Odoribacter splanchnicus 0.985 | Parabacteroides merdae 0.939

CC(=O)CC(c1ccccc1)c1c(O)c2ccccc2oc1=O (stereo not given)
inactive: Akkermansia muciniphila 0.913 | Bacteroides caccae 1.01 | Bacteroides clarus 0.93 | Bacteroides dorei 1.02 | Bacteroides stercoris 0.965 | [1] 0.952 | Bacteroides uniformis 0.952 | [2] 1 | Clostridium difficile 0.998 | Collinsella aerofaciens 0.966 | Coprococcus comes 1.01 | Escherichia coli ED1a 0.967 | Escherichia coli IAI1 0.982 | Eubacterium rectale 0.963 | [3] 1.02 | Lactobacillus gasseri 0.957 | Lactobacillus paracasei 0.943 | Odoribacter splanchnicus 0.927 | [4] 0.907 | Parabacteroides merdae 1.01

CC(=O)Nc1cc(NS(=O)(=O)C(F)(F)F)c(C)cc1C
inactive: Akkermansia muciniphila 0.856 | Bacteroides caccae 1.04 | Bacteroides clarus 0.973 | Bacteroides dorei 1.02 | Bacteroides stercoris 0.886 | [1] 1.01 | Bacteroides uniformis 1.02 | [2] 0.92 | Clostridium difficile 1.08 | Collinsella aerofaciens 1.06 | Coprococcus comes 0.977 | Escherichia coli ED1a 0.978 | Escherichia coli IAI1 0.976 | Eubacterium rectale 0.947 | [3] 0.983 | Lactobacillus gasseri 1.12 | Lactobacillus paracasei 0.563 | Odoribacter splanchnicus 1.03 | [4] 1.05 | Parabacteroides merdae 0.966
